Compound activity deposited in PubChem by National Center for Advancing Translational Sciences (NCATS).
Hits are enriched below; roughly 6.5% of the tested compounds scored in any of these assays.
Vaccinia Venus = vaccinia inhibition (Venus reporter); Vaccinia virus Venus reporter expression, fluorescence; Potency, µM (doses to about 36.5 µM), for the others: top-dose activity change, negative = inhibition, most hits filed as inhibitors; 330,000 compounds, 0.46% hits; calls by dose curve; tested in A549 cells; note: potency is the fitted concentration of half-maximal effect; nearly all actives have a fitted effect of over 30% in size
MARV entry inh = blocks Marburg virus binding to or entry into cells; Marburg virus pseudotyped entry inhibition, cell reporter; Potency, µM (doses to about 37.8 µM), for inactives: at the top dose activity change, negative = inhibition, hits mostly inhibitors; 300,000 compounds, 1.8% hits; AID 540276; calls by dose curve; tested in HEK293 cells; note: potency is the fitted concentration of half-maximal effect
FMDV antiviral = blocks foot and mouth disease virus | FMDV antiviral cell-based qHTS | 410,000 compounds, 1.2% hits | AID 1159524 | Potency, µM (titrated, usually from 57.9 µM), without a hit: top-dose activity change, negative = inhibition, actives largely listed as inhibitors; calls by dose curve; tested in HEK293T cells; note: read-out not given here; potency is the fitted concentration of half-maximal effect; nearly all actives have a fitted effect of over 45% in size
HCMV antiviral = blocks human cytomegalovirus replication; HFF cells, HCMV-luciferase reporter, 72 h; active compounds read low; AID 1259415; 410,000 compounds, 4.5% hits; activity change, negative = inhibition, % at 57.5 µM; in the data active = activity change below about -60%; inconclusive = no clear call, values can overlap the other calls; inactive = above about -39%
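HFF cells seeded 16 h at 37C, treated with compounds, infected with luciferase-reporter HCMV at MOI 1 PFU/cell; luciferase read at 72 h post infection, normalized to buffer-only and Salinomycin controls.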
Vaccinia mCherry = vaccinia inhibition (mCherry reporter) | Vaccinia virus mCherry reporter infection, fluorescence | Potency, µM (top dose mostly 36.5 µM), for the others: at the top dose activity change, negative = inhibition, usual class: inhibitors | 310,000 compounds, 0.63% hits | AID 720579; calls by dose curve; tested in A549 cells; note: potency is the fitted concentration of half-maximal effect; nearly all actives have a fitted effect of over 35% in size
LASV entry inh = inhibitors of Lassa virus binding or cell entry. Lassa virus pseudotype entry inhibition, cell reporter. Potency, µM (top dose mostly 37.9 µM), without a hit: at the top dose activity change, negative = inhibition, actives largely listed as inhibitors. 300,000 compounds, 1.2% hits. AID 540256; calls by dose curve; tested in HEK293 cells; note: potency is the fitted concentration of half-maximal effect; nearly all actives have a fitted effect of over 50% in size
Active calls of the source: *; i = inactive; u = inconclusive; x = no result given; [ ] = remark or other dose. % is set by controls: 0 for no effect and ±100 for the full control effect.

SMILES	Vaccinia Venus	MARV entry inh	FMDV antiviral	HCMV antiviral	Vaccinia mCherry	LASV entry inh
CCCCS(=O)CC(CS(=O)CCCC)OC(=O)c1ccccc1 (stereo not given)	x	18%	27%	9	x	-4%
O=C(CC1(CC2=NS(=O)(=O)c3ccccc3N2)CCCC1)NCCc1ccccc1	-21%	x	-2%	-68*	i	x
O=C(N/N=C/C=C/c1ccccc1)C1CC1c1ccccc1 (stereo not given)	x	u	13%	5	x	0.13µM*
COc1cc(-c2cc(-c3ccccc3)nc(SCC(=O)Nc3nccs3)c2C#N)cc(OC)c1OC	2%	-27%	-2%	16	x	-4%
Oc1ccc(/C=N/Nc2nccnc2Cl)c(O)c1	u	u	9%	-97*	2.5µM*	u
CCN1C(=O)N(S(=O)(=O)C(F)(F)F)C(c2ccccc2)C(C(=O)OC)=C1C (stereo not given)	x	-6%[14.2 µM]	x	x	x	u
Cn1ccsc1=NC(=O)c1ccc([N+](=O)[O-])o1	x	x	-8%	-91*	x	x
Cc1cc(C)nc(NC(=NCCc2c[nH]c3ccccc23)NC(=O)Nc2ccc(Cl)c(Cl)c2)n1	-11%	u	-23%	27	-23%	-22%
O=C(COc1ccccc1Cl)Nc1ccc(N2CCN(C(=O)c3ccccc3)CC2)cc1	x	x	22µM*	-34	x	x
CCOC(=O)NN=C1C[C@@H](O)[C@@H](O)[C@@H]2[C@H]3C(=O)N(C4CCCCC4)C(=O)[C@@H]3CC[C@@H]12	x	-25%[14.2 µM]	x	x	x	13%[14.3 µM]
COc1ccccc1/C=C/CN1CCCC(CCC(=O)NCc2ccc(F)c(F)c2)C1 (stereo not given)	-19%	u	-9%	u	-15%	-16%[46.1 µM]
Cc1ccc(CCNC(=O)c2ccc(CNS(=O)(=O)c3ccccc3)cc2)cc1	-19%	10%[46.1 µM]	0%	3	-8%	u
O=C(CN1CCC(c2nc3ccccc3s2)CC1)NCc1cccs1	u	u	16µM*	-94*	-29%	u
COc1ccc(Cn2c(SCc3cc(C)ccc3C)nc3cc(OC)c(OC)cc3c2=N)cc1	x	4.6µM*	u	-23	x	6.5µM*
Cc1nc2cccnc2n1-c1cccc(C(=O)NCCc2ccc(Cl)cc2)c1	-21%	x	u	u	-23%	-8%[46.1 µM]
CC1CN(CCCCSc2ccccc2)CC(C)O1 (stereo not given)	x	x	2%	9	x	x
COC(=O)C1=C2C=C(C)CC(C)N2C(=O)NC1c1ccccc1 (stereo not given)	x	30%[14.2 µM]	x	x	x	x
C=CS(=O)(=O)c1sc(Cl)c(N2CCOCC2)c1[N+](=O)[O-]	u	5µM*	25µM*	-72*	u	3.2µM*
Cc1cccc(N/N=C(\C#N)S(=O)(=O)C(C)(C)C)c1	-5%	-15%[46.1 µM]	-7%	8	10%	-30%
COc1cc(OC)cc(C(=O)OCC(=O)Nc2cccc(S(=O)(=O)NC3=NCCCCC3)c2)c1	-17%	u	22µM*	-18	-7%	18%
O=[N+]([O-])c1ccc(-c2cnc(NO)nc2)cc1	-22%	-26%	-8%	-35	-3%	5%
Cc1c(C(=O)NCC2CC2)sc2ncnc(NCCN3CCCCC3)c12	-1%	x	-20%	x	i	x
COc1ccc(-c2cc(C(F)(F)F)nc(S(=O)(=O)CCCC(=O)Nc3cccc(O)c3)n2)cc1OC	-16%	u	20µM*	-99*	u	u
C=Cc1ccc(Cn2c(C)c(C(=O)NCc3cccc(C)c3)sc2=O)cc1	0%	x	-5%	-65*	3%	x
CCOC(=O)C1=CCN(S(=O)(=O)c2ccc(Cl)cc2)C1c1ccc(Br)cc1 (stereo not given)	x	x	x	-32	x	x
SMILES	Vaccinia Venus	MARV entry inh	FMDV antiviral	HCMV antiviral	Vaccinia mCherry	LASV entry inh
Cc1cccc(C(=O)N[C@H]2CC[C@@H](n3cc(C(=O)N4CCCC4)nn3)CC2)c1	3%	x	-8%	x	-9%	x
COc1cccc(NC(=O)c2ccc3c(O)c(S(=O)(=O)c4ccccc4)c(=O)[nH]c3c2)c1	-5%	11%[46.1 µM]	-16%	-63*	-13%	-7%[46.1 µM]
FC(F)(F)c1cccc(-c2n[nH]c3ccnc(-c4ccsc4)c23)c1	x	x	x	-60*	x	x
Cc1cccc(N(CC(=O)NC(C)c2ccccc2)S(=O)(=O)c2ccccc2)c1C (stereo not given)	-24%	u	9%	-20	-28%	u
Cc1ccc(SCCNC(=O)c2ccccc2)cc1	-17%	-15%	13%	-31	-22%	8%
Cc1cc(N(C)C)c(C)cc1/C=C/c1ccnc2ccccc12	12%	x	x	x	-26%	x
Cc1ccc(NC(=O)c2ccc3c(c2)OCCO3)nc1	-13%	u	16µM*	23	-14%	u
COc1cc2c(cc1NC(=O)c1ccc(C(C)(C)C)cc1)CCCC2	5%	4.5µM*	-10%	-90*	10µM*	1.4µM*
CC(=O)Nc1ccc(Nc2nc(-c3sc(NC(C)=O)nc3C)cs2)cc1	-20%	3.2µM*	-19%	-27	-24%	u
O=C(Nc1ccc(F)c(F)c1)c1cc(S(=O)(=O)NCc2ccc3c(c2)OCO3)ccc1F	-11%	x	0%	-16	i	23%[46.1 µM]
COc1ccc(S(N)(=O)=O)cc1C(=O)OCC(=O)N1c2ccccc2NC(=O)C1(C)C	-2%	23%[46.1 µM]	1%	-13	i	-14%
COc1ccc(-c2noc(N3CCC(C(=O)N4CCN(c5cccc(OC)c5)CC4)CC3)n2)cc1	-10%[7.34 µM]	x	u	-84*	-2%[7.34 µM]	-11%[46.1 µM]
Cc1csc(NC(=O)c2cnc3ccccc3n2)n1	8%	5.6µM*	u	-30	3%	u
S=C(Nc1cccc(Cl)c1)N1CCN(c2ccccn2)CC1	x	x	-10%	-34	x	x
CC(C)CNC(=O)COc1ccc(Sc2ccc(OCC(=O)NCC(C)C)cc2)cc1	-13%	13%	u	u	i	u
CCOC(=O)c1c(NC(=O)C(Sc2ccccc2)c2ccccc2)sc(C(=O)N(C)C)c1C (stereo not given)	u	u	0%	-8	u	16µM*
CCN(C(=O)CCN1C(=O)/C(=C/c2ccccc2)SC1=S)C1CCS(=O)(=O)C1 (stereo not given)	u	u	-27%	-113*	u	u
O=c1oc(-c2ccccc2)cc(Cl)c1Cl	-10%	11µM*	25µM*	-101*	i	u
O=C(NNc1ccccc1C(F)(F)F)c1sccc1Cl	-12%	x	x	x	-20%	x
COc1cc(OC)c2c(-c3cccc(-c4ccc(OC)c(F)c4)c3)cc(=O)oc2c1	u	x	-8%	-68*	u	x
CN(C)CCCN(C(=O)C1COc2ccccc2O1)c1nc2cc3c(cc2s1)OCO3 (stereo not given)	x	x	-15%	57	x	x
Cc1ccccc1CN1C[C@@H]2C[C@@H](c3cnc(N4CCOCC4)s3)N3CCC[C@@]23C1=O	-9%	x	-11%	-76*	i	x
Cc1ccc(NC(=O)c2ccc(NC(=O)c3ccccc3)cc2)cc1C	10µM*	u	u	u	u	u
COc1ccc(CN2CCC3(CC2)c2ccccc2[C@@H](NC(=O)c2ccccc2OC)[C@@H]3O)cc1O	-12%	x	-9%	x	-23%	x
O=C1[C@@H]2[C@H]3[C@H](O)[C@H](O)CC(=NOC[C@@H](O)COCc4ccco4)[C@@H]3CC[C@H]2C(=O)N1C[C@@H]1CCCO1	x	-1%[14.2 µM]	x	x	x	x
COCCCNC(=O)C1CCN(c2ncnc3c2nc2n3CCCCC2)CC1	-7%	x	27%	-16	i	5%[46.1 µM]
